# Screening results from PubChem.
# RXFP1 antagonist: blocks the human relaxin receptor RXFP1; hit rate 0.59% among 350,000; HEK293-RXFP1, relaxin-stimulated cAMP HTRF, 30 min; stronger effect = lower value; activity change, negative = inhibition, % at 57.5 µM;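 active = activity change of -60% or lower, but not beyond a set lower limit; inconclusive = change between -60% and -40%, or beyond the set limit; inactive = change above -40%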; note: % is set by controls: 0 for no effect and ±100 for the full control effect
# Target sequence (Q9HBX9 whole entry, looked up): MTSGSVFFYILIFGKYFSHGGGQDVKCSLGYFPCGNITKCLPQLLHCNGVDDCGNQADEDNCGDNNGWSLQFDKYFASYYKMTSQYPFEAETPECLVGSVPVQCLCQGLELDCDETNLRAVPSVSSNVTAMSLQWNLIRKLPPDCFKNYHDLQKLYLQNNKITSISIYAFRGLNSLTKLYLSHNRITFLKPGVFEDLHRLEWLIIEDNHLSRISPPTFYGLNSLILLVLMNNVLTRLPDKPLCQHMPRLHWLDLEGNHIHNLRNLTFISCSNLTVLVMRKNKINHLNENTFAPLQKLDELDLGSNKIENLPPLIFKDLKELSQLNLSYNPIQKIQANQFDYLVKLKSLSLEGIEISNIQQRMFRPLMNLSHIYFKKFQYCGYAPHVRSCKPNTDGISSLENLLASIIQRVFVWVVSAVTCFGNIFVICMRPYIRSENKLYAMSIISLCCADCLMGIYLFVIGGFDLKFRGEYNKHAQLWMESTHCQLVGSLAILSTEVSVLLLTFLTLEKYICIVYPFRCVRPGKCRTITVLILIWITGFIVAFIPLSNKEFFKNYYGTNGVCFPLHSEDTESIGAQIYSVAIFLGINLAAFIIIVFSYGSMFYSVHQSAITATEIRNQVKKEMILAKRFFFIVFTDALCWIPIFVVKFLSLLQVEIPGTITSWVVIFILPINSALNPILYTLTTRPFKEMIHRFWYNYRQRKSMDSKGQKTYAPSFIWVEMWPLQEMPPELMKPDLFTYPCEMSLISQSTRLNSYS
# IL-2 act: activates IL-2 in a cell-based reporter assay; AID 652025; activation, % (series mostly up to about 46 µM); IL-2 activation reporter assay, cell-based qHTS; stimulated with anti-CD3/CD4/CD28 beads; in transgenic mouse T cells; hit rate 0.065% among 360,000; in the data active = activation above about 50%; inconclusive = mostly about 30% to 49%; note: 0% is about no effect
#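 Unstimulated transgenic mouse T cells preincubated 60 min with compound, then stimulated with anti-CD3/anti-CD4-coated beads plus anti-CD28 for 18 h at 37 degrees C. IL-2 response read as EGFP and DsRed fluorescence by plate cytometry.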
# BRCA1 expr up: increases BRCA1 expression | MCF7-BRCA1-FFLuc reporter, luminescence, 48 h; response scale: scaled: vehicle 0%, 10 µM genistein 100% | Potency, µM (highest dose often 46.1 µM), without a hit: top-dose activation, most hits filed as activators | hit rate 1.1% among 380,000; note: potency is the fitted concentration of half-maximal effect; nearly all actives have a fitted effect of over 80% in size
#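 First, MCF7-BRCA1-FFLuc cells (2000/well) attach for 2 h; next, compounds are pin-added and incubated 48 h at 37 °C; finally, luciferase reagent is added and luminescence read after 15 min.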
# NPSR antag: neuropeptide S receptor (human) antagonism, cAMP | Q6W5P4 | CHO-NPSR cells, cAMP TR-FRET, antagonist mode | Potency, µM (titrated, usually from 38.3 µM), for inactives: top-dose activity change, negative = inhibition, most hits filed as inhibitors | hit rate 1% among 220,000 | AID 1461; note: potency is the fitted concentration of half-maximal effect; % is set by controls: 0 for no effect and ±100 for the full control effect; nearly all actives have a fitted effect of over 50% in size
# Giardia killer: Giardia lamblia killing. Giardia lamblia trophozoite viability. AID 540267. hit rate 0.15% among 340,000. activity change, % at 7.66 µM, hits read low; in the data active = activity change below about -80%; inconclusive = between about -30% and that limit;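 note: parasites exposed to compound for two days anaerobically before the ATP read; % is set by controls: 0 for no effect and ±100 for the full control effect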
#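 Anaerobic 48 hrs incubation at 37 deg C of 100 trophozoites/well with test compounds; ATPLite 1-Step luminescence, 15-30 min RT, reports cellular ATP as viability.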
# RXFP1 ag: RXFP1 (human) receptor agonism; Q9HBX9; HEK293T-RXFP1 cAMP TR-FRET, 30 min; response scale: percent of porcine relaxin response, buffer zero; Potency, µM (series often up to 57.5 µM), for the others: top-dose activation, usual class: activators; hit rate 0.3% among 370,000; AID 2676; note: potency is the fitted concentration of half-maximal effect; % is set by controls: 0 for no effect and ±100 for the full control effect; nearly all actives have a fitted effect of over 60% in size
#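 Agonist response is measured as cAMP accumulation in an RXFP1-transfected HEK293T line under PDE4 inhibition. Values are scaled between buffer-only and 29 nM porcine relaxin, and EC50s come from standard Hill equation fits.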
# Starred values were filed as active, the others as inactive; ? = inconclusive; . = no result given; [ ] = remark or other dose. A selection: hits, their analogues and other compounds. The true share with any hit is near 1.9%. Unless noted, calls come from the whole dose curve; as a rule, active = well fitted curve in the direction sought with a large enough effect; inconclusive = small, poorly fitted or top-dose-only effect, or another doubt; inactive = no such curve, though single readings can be large; an effect the other way counts as inactive or inconclusive.
SMILES,RXFP1 antagonist,IL-2 act,BRCA1 expr up,NPSR antag,Giardia killer,RXFP1 ag
Nc1ccc2c(c1)CN1C(=O)c3ccccc3C1=N2,-15,.,.,.,.,.
Cn1nc(C(F)(F)F)c(-c2ccc(F)cc2)c1NC(=O)c1ccco1,-19,3,-18%,-13%,0,-4%
C/C(=N\Nc1nc2ccccc2[nH]1)c1ccc2c(c1)OCO2,-5,-1,-41%,-24%,10,0%
COc1cc(CCC(C)=O)ccc1OC(=O)c1c(F)cccc1Cl,-6,5,8.9µM*,35%,-23,1%
COc1ccc(C(=O)c2oc3ccc(OC)cc3c2N)cc1,-10,0,5µM*,-7%,-4,1%
Cc1cccc(NC(=O)Cc2ccc(-c3ccccc3)cc2)n1,-19,-3,32%,.,4,-1%
O=C(/C=C/c1ccco1)Nc1nc(-c2ccccn2)cs1,-16,1,-42%,-26%,-4,-1%
CC(C)C(=O)Nc1ccc(NC(=O)c2ccccn2)cn1,-2,-1,2.5µM*,2%[46.1 µM],?,0%
Cc1cc(/C=N/n2cnnc2)c(C)n1-c1ccc(OCc2ccc(F)cc2)cc1,-68*,-1,-52%,-2%[46.1 µM],-17,0%
CCOc1[nH]c(/N=C/c2ccc(OC)cc2)c(C#N)c1C#N,.,.,12%,.,-1,.
CCCCCCCC(=O)N/N=C/c1ccc([N+](=O)[O-])o1,8,0,-62%,0%,-88*,3%
CCS(=O)(=O)c1ncc(Cl)c(C(=O)N(Cc2ccccc2)Cc2ccco2)n1,?,.,.,.,.,0%
O=[N+]([O-])c1cnc2ccccn12,6,0,18%,12%,-82*,8%
Cc1cccc(CCN=c2c([N+](=O)[O-])nn(-c3ccccc3)n2O)c1,3,0,1%,-11%,-91*,1%
O=C(Nc1ncc(Cc2ccccc2)s1)C1CCN(C(=O)c2ccco2)CC1,.,.,-12%,.,-18,.
Cc1cnc(NC(=O)c2sc(Nc3ccccc3)nc2N)o1,-3,-1,13µM*,-23%,-28,4%
CCOc1cccc(-c2c(C(=O)N/N=C(\C)c3ccccn3)nnn2-c2nonc2N)c1,2,2,-39%,.,-7,0%
COc1ccc2c(c1)CCc1c(C(=O)NCc3ccco3)noc1-2,4,-1,6.3µM*,-17%[46.1 µM],-20,2%
Cn1c(=O)c2[nH]c(SCCN3CCOCC3)nc2n(C)c1=S,-72*,-1,-6%,.,30,.
O=[N+]([O-])c1ccc2c(c1)C=C/C2=C\c1ccc(C=S)cc1,.,.,5.6µM*,.,.,.
CC(C)CCNC(=O)CN1C(=O)c2cccnc2Oc2ccccc21,-4,.,.,.,.,-2%
CC(C)(C)C(=O)CSc1n[nH]c(-c2ccccc2)n1,.,.,7.9µM*,.,.,.
COC(=O)c1ccccc1NC(=O)C1CCCN(C(=O)c2cnn(-c3ccc(F)cc3)c2-n2cccc2)C1 (stereo not given),.,.,4%,.,.,1%
O=C(NCC(O)CO)c1c(I)c(C(=O)NCC(O)CO)c(I)c(N(CCO)C(=O)CO)c1I (stereo not given),4,.,.,.,.,.
CNC(=S)N1CCN(c2nc3ccccc3s2)CC1,-11,0,7.1µM*,-3%,-4,-2%
SMILES,RXFP1 antagonist,IL-2 act,BRCA1 expr up,NPSR antag,Giardia killer,RXFP1 ag
CCOC(=O)c1ccc(CNc2ncnc3nc[nH]c23)cc1,.,.,-1%,.,17,.
S=c1[nH]c(=S)c2[nH]cnc2[nH]1,.,.,-25%,.,9,.
CN(C)c1ccc(/C=C(\C#N)C(=O)Nc2nc3c(s2)CCN(Cc2ccccc2)C3)cc1,20,59*,-22%,-8%[46.1 µM],-1,1%
O=C(CSc1nc(=O)n2cc(Cl)ccc2n1)Nc1ccc2c(c1)OCO2,5,312*,-2%,.,9,20%
Cc1nn(CCOc2ccccc2)c(=O)n1-c1ccccc1,22,-1,?,-8%[46.1 µM],-6,1%
O=C1c2cccnc2C(=O)N1c1nc(-c2ccccc2)cs1,.,.,2%,.,.,.
CCCC(C(=O)O)n1c(O)c(C=C2N=c3ccccc3=N2)sc1=S (stereo not given),-61*,0,-19%,-19%,-20,-14%
